“And” between values parts separate entries of the source, which are not always exact repeats. Equal values may be shown once. Where a name gives a salt, the structure may show the parent alone.
How the values were obtained:
Assay in all cases: cell viability relative to vehicle control; higher = less cytotoxic
Settings in all cases: 10 µM
K562 = test system: K562
In short: (§1)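 Screening covered the Selleck bioactive, kinase and epigenetic probe libraries, less identity-inconsistent compounds, on CRISPR-edited mutant clones and isogenic wild-type clones of four leukaemia lines. Cells, at 2000 per well in 50 µL medium, received a single 10 µM acoustically dispensed dose. After 48 h the supernatant was removed and CellTiter-Glo luminescence was read. Viability was analysed in Genedata Screener as percent of the on-plate vehicle control.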

MARIMO = test system: MARIMO
In short: as §1

MOLM14 = test system: MOLM14
In short: as §1

OCI-AML2 = test system: OCI-AML2
In short: as §1

Structure (SMILES) | cell viability (K562; SRSF2 genotype: SRSF2 P95H/wt) | cell viability (K562; SRSF2 genotype: SRSF2 wt/wt) | cell viability (MARIMO; SRSF2 genotype: SRSF2 P95H/wt) | cell viability (MARIMO; SRSF2 genotype: SRSF2 wt/wt) | cell viability (MOLM14; SRSF2 genotype: SRSF2 P95H/wt) | cell viability (MOLM14; SRSF2 genotype: SRSF2 wt/wt) | cell viability (OCI-AML2; SRSF2 genotype: P95H/wt) | cell viability (OCI-AML2; SRSF2 genotype: wt/wt)
CO/N=C1\C[C@]2(C[C@@H]3C[C@@H](C/C=C(\C)C[C@@H](C)/C=C/C=C4\CO[C@@H]5[C@H](O)C(C)=C[C@@H](C(=O)O3)[C@]45O)O2)O[C@H](/C(C)=C/C(C)C)[C@H]1C [Moxidectin] | 59.6% and 63.5% | 66.4% | 54.6% | 67.3% | 46.9% | 53.3% | 40.1% | 25.3%
CO/N=C(\C(=O)N[C@@H]1C(=O)N2C(C(=O)O)=C(CSC(=O)c3ccco3)CS[C@H]12)c1csc(N)n1 [Ceftiofur] | 108% | 103% | 110% | 109% | 97% | 108% | 112% | 105%
C[C@@H]1C(=O)O[C@H](C)[C@H]1C[C@@H](O)[C@](C)(O)[C@H]1CC[C@@]2(O)C3=CC(=O)[C@@H]4C[C@@H](O)[C@@H](O)C[C@]4(C)[C@H]3CC[C@]12C [Cyasterone] | 105% and 98% | 105% | 95.2% | 98.3% | 114% | 105% | 105% | 98.2%
COc1cc2c(cc1OC)-c1cc3ccc(OC)c(OC)c3c[n+]1CC2 [Palmatine] | 80.5% and 88.6% | 90.2% | 92.6% | 92% | 93.5% | 90.9% | 88.8% | 78.7%
CCN(CC)CCOCCOC(=O)C1(c2ccccc2)CCCC1 [Pentoxyverine Citrate] | 98.4% and 105% | 108% | 92.9% | 104% | 96.4% | 104% | 112% | 97%

— the supplement of paper PMC10981050
